Measurements from PMC12136788.
Where a chain is given by its changes, count along the chain named. The full ranking holds about 24,000 sequences; the median of “enrichment r” is about 0.99, and the highest 2% start at about 3.7. This is one part of a sample in which the highest values are shown more often than they occur.

T1: UNK ZnF1-3 (human, UniProt Q9C0B0 31-174)
T1 sequence: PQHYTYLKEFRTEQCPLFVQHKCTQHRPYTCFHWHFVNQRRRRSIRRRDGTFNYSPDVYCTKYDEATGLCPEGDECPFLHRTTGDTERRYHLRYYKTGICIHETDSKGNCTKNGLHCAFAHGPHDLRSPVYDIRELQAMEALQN

B1: chr7:106631192:106631193:-_ENSMUSG00000030744_ENSMUST00000032998|mus_mus|motif|central (ssRNA)
RNA: GGGAGUUCUACAGUCCGACGAUCCUUCAGCCAGCUCCCGAGUGAGAAAUUCAUUCAGCUCAGCUUUGAAGAUGCCAUCAGCGGCAAACUUCCUCUUCUUGGAAAUCUGCACCGCCAUCUUGCAGCCGCGCGCCGCUGAAAGGACAACAGAGGAUUGAGCAUCA
B2: chr7:72463354:72463355:-_ENSMUSG00000030516_ENSMUST00000102592|mus_hu|FALSE|FALSE (ssRNA)
RNA: GGGAGUUCUACAGUCCGACGAUCUAACUUCCUGGCACUUUUCCGAGAUUCUGGACAUAACCUCAUUCUCAUUGUUUUUACUCCUUGCUUAGAAUCAGGGUUAAGAAAUACAACAAUUGGAUACCACUGGGCAUAGUUAAGACGCAACAGAGGAUUGAGCAUCA
B3: chr17:56552419:56552420:-_ENSMUSG00000013236_ENSMUST00000086828|mus_mus|mus_mus_mus_hu_False|68_78 (ssRNA)
RNA: GGGAGUUCUACAGUCCGACGAUCAAAAAAUACACUAUUUAAAAAAAAUGAAAUGUCAGAAAAAGAAAAAAAAUAUAGAGUUUUAAAAGAAAGCUGGAUUCUGGUCCCAGCCCAGUGUCCCCAGGCUGCAGAGCGGGGAGGAGCCAACAGAGGAUUGAGCAUCA
B4: chr17:56552419:56552420:-_ENSMUSG00000013236_ENSMUST00000086828|mus_mus|mus_mus_mus_hu_False|68_98 (ssRNA)
RNA: B3 RNA with U38A, U39A, G58C, A59G, A60G, A61G, A63U, G64A, A65C
B5: 22200820_22267049_921_CDS_ENSMUSG00000039197_ENSMUST00000045376|mouse|control|control (ssRNA)
RNA: GGGAGUUCUACAGUCCGACGAUCUUGAGACAGAAAGCCUCCAACAAAUGCAUCUCCAGCUCCAUUGGUGUCAAUGAUCUCUUCCUGGUUUUGAUCCAAGACAGGAAAAGCAGUGACAUCAUUCUCUGCAGCCACUAUGGUGUCCAACAGAGGAUUGAGCAUCA
B6: chr17:56552419:56552420:-_ENSMUSG00000013236_ENSMUST00000086828|mus_mus|mus_mus_mus_hu_False|38_68 (ssRNA)
RNA: GGGAGUUCUACAGUCCGACGAUCAAAAAAUACACUAUUUAAAAAAAAUGAAAUGUCACGGGAUACAAAAAAAUAUAGAGUUUUAAAAGAAAGCUGGAAAAAAAAUGCAGCCCAGUGUCCCCAGGCUGCAGAGCGGGGAGGAGCCAACAGAGGAUUGAGCAUCA
B7: chr17:56552419:56552420:-_ENSMUSG00000013236_ENSMUST00000086828|mus_mus|mus_mus_mus_hu_False|8_68 (ssRNA)
RNA: GGGAGUUCUACAGUCCGACGAUCAAAAAAUACACUAUUUAAAAAAAAUGAAAUGUCACGGGAUACAAAAAAAUAUAGAGUUUUAAAAGAAAGCUGGAUUCUGGUCCCAGCCCAGUGUCCCCAGGCUGAGUGCGGAAGAGGAGCCAACAGAGGAUUGAGCAUCA

What follows are binders tested against T1, UNK ZnF1-3 (assay: nsRBNS (natural sequence RNA bind-n-seq); RBNS binding buffer (assumed for nsRBNS): 25 mM Tris pH 7.5, 150 mM KCl, 3 mM MgCl2, 0.01% Triton X-100, 500 ug/ml BSA, 20 U/ml SUPERase-In, 4 C; UNK is unkempt and MSI1 is Musashi-1; names of the RNAs are library labels; protein concentration not given here; high values mean tight binding).

How did the binding signal turn out when B1 was run?
Its binding signal is 0.767 enrichment R.

Which binding signal does the source give for B2 here?
The binding signal was 1.13 enrichment R.

B3 was tested. Which binding signal did it give?
The binding signal was 10.9 enrichment R.

Which binding signal does the source give for B4 here?
Its binding signal is 9.31 enrichment R.

Which binding signal does the source give for B5 here?
Its binding signal is 0.736 enrichment R.

Which binding signal does the source give for B6 here?
Its binding signal is 10.8 enrichment R.

How did the binding signal turn out when B7 was run?
Its binding signal is 6.22 enrichment R.
